The values below come from PubChem BioAssay (NCATS).

A short description of assay [1]: Viability qHTS for spleen associated tyrosine kinase inhibitor (SYKi) naive MV4-11 cells (AID 1963823). Note: nearly all actives have a fitted effect of over 40% in size. The procedure, abridged:
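Viability of MV4-11 AML cells lacking prior SYK inhibitor exposure is scored by CellTiter-Glo luminescence following 72 hr compound incubation at 37 C, 5% CO2, seeded at 500 cells per well.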
(In general: In qHTS, concentration-response curves come from the screen itself.)

Assay [2] can be described thus: Viability qHTS for spleen associated tyrosine kinase inhibitor (SYKi) drug resistant MV4-11 cells (AID 1963824). Note: nearly all actives have a fitted effect of over 35% in size. The procedure, abridged: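 SYK inhibitor-resistant MV4-11 AML cells, 500 per well, added to predispensed compounds and incubated 72 hr at 37 C, 5% CO2. Viability measured by CellTiter-Glo luminescence after 10 min at room temperature.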

SMILES strings stand for the structures. “And” between values parts separate entries of the source, which are not always exact repeats. Equal values may be shown once. Results filed as inconclusive are left out. Unmarked numbers belong to inactive results. The source made the active and inactive calls. Calls come from the whole dose curve; as a rule, active = well fitted cell-killing curve with a large enough effect; inconclusive = small, poorly fitted or top-dose-only effect, or effect the other way; inactive = no such curve, though single readings can be large or run the other way.
Potency is the fitted concentration of half-maximal effect.

As to `Cc1nc2c(O)cccc2c(=O)[nH]1`, the Potency entry in assay [1] and in assay [2] was “inactive” throughout.

On to `CC(=O)N[C@H](Cc1ccc(O)cc1)C(=O)N[C@H](CCCN=C(N)N)C(=O)N[C@H](Cc1ccccc1)C(N)=O`, for which the Potency result in assay [1] and in assay [2] was “inactive” throughout.

In the case of `CN(C)C(CCOc1cccc2ccccc12)c1ccccc1` (stereo not drawn), the Potency in assay [1] was 18.4 µM (active); in assay [2] it was 14.6 µM (active).

For `CCCc1cc(C)[nH]c(=O)c1CNC(=O)c1cc(-c2ccnc(N3CCN(C)CC3)c2)cc2c1cnn2C(C)C`, the Potency in assay [1] is 14.8 µM (active); in assay [2], 11.8 µM (active).

As for `COc1cc(N2CCC(O)CC2)ccc1Nc1nc(Nc2ccccc2S(=O)(=O)C(C)C)c2[nH]cnc2n1`, the results for the Potency in assay [1] and in assay [2] were 1.3 µM (active) and 2.06 µM (active), respectively.

On to `CC1OC(OC2C(OC3C(O[C@H]4CC[C@@]5(C)C(CC[C@]6(C)C5C(=O)C=C5C7CC(C)(C)CC(O)[C@]7(C)CC[C@]56C)C4(C)C)OC(C(=O)O)C(O)C3O)OCC(O)C2O)C(O)C(O)C1O` (stereo partly drawn), for which, in assay [1], the viability (% of control) was 54.7% [at 9.25 µM]. The viability, % of control in assay [2] was 71.2% [at 9.25 µM].

Regarding `O=C(CCCCc1ccc2ccccc2c1)C(F)(F)F`, the Potency result in assay [1] and in assay [2] was “inactive” each time.

In the case of `COC(=O)C1=CO[C@@H](O[C@@H]2O[C@H](CO)[C@@H](O)[C@H](O)[C@H]2O)[C@@H]2C(CO)=CC[C@H]12`, the Potency result in assay [1] and in assay [2] was “inactive” in each case.

Regarding `Cc1ccc(C(=O)N(CCCN)C(c2oc3cc(Cl)ccc3c(=O)c2Cc2ccccc2)C(C)C)cc1` (stereo not drawn), the Potency entry in assay [1] and in assay [2] was “inactive” each time.

For the molecule `CCC(=O)N1CCc2cc(OC)c(O)cc2C1`, the Potency entry in assay [1] and in assay [2] was “inactive” each time.

As for `CC(C)CCNC(=O)[C@H](CC(C)C)NC(=O)[C@H]1O[C@@H]1C(=O)O`, the Potency result in assay [1] and in assay [2] was “inactive” throughout.

Take `Cc1cc(O)cc2c1O[C@](C)(CCC[C@H](C)CCC[C@H](C)CCCC(C)C)CC2`: the Potency result in assay [1] and in assay [2] was “inactive” each time.

On to `C[C@H]1CC[C@H]2[C@@H](C=C[C@@](C)(O)[C@]2(C)C(=O)CCO)C1`, for which the Potency entry in assay [1] and in assay [2] was “inactive” in each case.

Take `CCCC(=O)C1CCN(c2ncnc3c2CN(C(=O)c2ccc(-c4ccccc4)cc2)CC3)CC1`: the values for the Potency in assay [1] and in assay [2] were 16.4 µM (active) and 20.6 µM (active), respectively.

Regarding `CC(C)CC1NC(=O)C(C(C)c2ccccc2)NC(=O)C(C(C)C)NC(=O)C(C)NC(=O)CCCNC(=O)C(Cc2c[nH]c3ccccc23)NC(=O)C(C)NC1=O` (stereo not drawn), the Potency entry in assay [1] and in assay [2] was “inactive” each time.

With `CN1CCN(C(=O)c2ccc(Nc3nccc(-c4cccs4)n3)cc2Cl)CC1`, the Potency in assay [1] is 0.731 µM (active); in assay [2], 2.06 µM (active).

With `OC[C@@]1(O)CO[C@@H](OC[C@H]2O[C@@H](OCc3ccccc3)[C@H](O)[C@@H](O)[C@@H]2O)[C@@H]1O`, the Potency entry in assay [1] and in assay [2] was “inactive” throughout.

For the molecule `CC12CC34C=CC(=O)C(C)(CCC(=O)O)C3C(CC1C4)O2` (stereo not drawn), the Potency entry in assay [1] and in assay [2] was “inactive” in each case.

As for `CC(C)C1C(OC(=O)/C=C/c2ccccc2)CC2(C)OC2CCC2(C)OC2C1O` (stereo not drawn), the Potency entry in assay [1] and in assay [2] was “inactive” each time.

In the case of `C1CCC[C@H]2CCCN3CC[C@@H](CCCCCC[C@@H]4CCCN5CC[C@@H](CC1)O[C@@H]45)O[C@@H]23`, the viability (% of control) in assay [1] is 90.7% [at 0.177 µM]. The viability, % of control in assay [2] was 87.9% [at 0.177 µM].

Take `Cc1cc(C)c(CNC(=O)c2cc(-c3ccc(N4CCN(C)CC4)nc3)cc3c2c(C)cn3C(C)C)c(=O)[nH]1`: the Potency was 13.2 µM (active) and 18.6 µM (active) in assay [1]; 14.8 µM (active) and 16.6 µM (active) in assay [2].

`C/C=C1\[C@H](O[C@@H]2O[C@H](CO)[C@@H](O)[C@H](O)[C@H]2O)OC=C(C(=O)OC)[C@H]1CC(=O)OC`: the Potency entry in assay [1] and in assay [2] was “inactive” throughout.

As for `O=C(OC[C@@]1(O)CO[C@@H](O[C@H]2[C@H](Oc3ccc(O)cc3)O[C@H](CO)[C@@H](O)[C@@H]2O)[C@@H]1O)c1ccc(O)cc1`, the Potency result in assay [1] and in assay [2] was “inactive” each time.

As to `C[C@@H]1C(=O)O[C@H]2CC34[C@H]5C[C@@H](C(C)(C)C)C36[C@@H](OC(=O)[C@@H]6O)OC4(C(=O)O5)[C@]21O` (stereo partly drawn), the Potency entry in assay [1] and in assay [2] was “inactive” throughout.

As to `CC12CC(c3ccoc3)OC(=O)C1CCC1(C)C2CCC(O)C1(C)O` (stereo not drawn), the Potency result in assay [1] and in assay [2] was “inactive” each time.

As to `COc1cc(C(O)C(CO)Oc2ccc(CCCO[C@@H]3O[C@@H](C)[C@H](O)[C@@H](O)[C@H]3O)cc2OC)ccc1O` (stereo partly drawn), the Potency entry in assay [1] and in assay [2] was “inactive” throughout.

On to `O=C(Nc1ccc(S(=O)(=O)Nc2ccccc2Cl)c(Cl)c1)c1ccccn1`, for which, in assay [1], the Potency entry is “inactive”. In addition, the Potency in assay [2] was 20.6 µM (active).

For the molecule `O=C(Cc1ccc(Cl)cc1)Nc1cnccc1C(=O)O`, the Potency entry in assay [1] and in assay [2] was “inactive” in each case.

For `CC(O)CCC1C(CO[C@@H]2O[C@H](CO)[C@@H](O)[C@H](O)[C@H]2O)CC(O)CC1(C)C` (stereo partly drawn), the Potency result in assay [1] and in assay [2] was “inactive” throughout.
